The list is not random: actives were taken first. Their share in the collection is about 4.9%.
NLRP3 yeast inh = NALP3 inflammasome inhibitors in reconstituted yeast, primary screen, luminescence, uHTS. Yeast reconstituted NLRP3/ASC/caspase-1, beta-gal luminescence, 24 h. AID 2825, 2010. 330,000 tested, 0.39% active. inhibition, % at 10 µM;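 active = inhibition of 50% or more; inactive = inhibition below 50%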
tim10-1 inh = growth inhibitors of tim10-1 mutant yeast, primary screen, luminescence, uHTS; S. cerevisiae tim10-1 ts strain growth, BacTiter-Glo, 24 h; inhibition, % at 20 µM; 330,000 tested, 2.2% active;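 active = inhibition of at least 40%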;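 note: mutant grown at 25 °C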
TIM10 inh = growth inhibitors of isogenic TIM10 control yeast, primary screen, counter-screen for tim10-1 yeast inhibitor project, luminescence, uHTS; AID 463195, 2010; 330,000 tested, 1.4% active; S. cerevisiae TIM10 strain growth, BacTiter-Glo luminescence, 24 h; inhibition, % at 10 µM;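 active = inhibition of 40% or more at the single tested concentration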;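 note: wild-type TIM10 isogenic control strain grown at permissive 25 °C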
SKKanGAS inh = S. pyogenes SKKanGAS growth inhibitors in kanamycin, primary screen, streptokinase expression inhibitor project, SKKanGAS strain, BacTiter-Glo luminescence; 300,000 tested, 1.3% active; inhibition, % at 7.5 µM; 6 h;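 active = mean replicate score, as percent of positive control median, at least 50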;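 note: strain carries kanamycin resistance gene driven by streptokinase promoter and grows in 40 µg/ml kanamycin; loss of luminescence reflects streptokinase promoter inhibition or plain growth inhibition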
NALP1 inh = NALP1 inflammasome inhibitors in reconstituted yeast, colorimetric, S. cerevisiae, triplicate retest | S. cerevisiae NALP1/ASC/caspase-1 growth, X-gal OD620, 72 h | inhibition, % at 10 µM | 280,000 tested, 0.61% active; in the data active = inhibition mostly above about 24%, no sharp cut-off; inactive = mostly below about 32%
tim23-1 inh = growth inhibitors of tim23-1 mutant yeast, primary screen, luminescence, uHTS. AID 463212, 2010. inhibition, % at 20 µM. 330,000 tested, 1.3% active. S. cerevisiae tim23-1 growth, BacTiter-Glo luminescence, 24 h;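 active = growth inhibition of the mutant yeast at or above 50%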;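 note: temperature-sensitive mutant grown at 25 °C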
NALP3 confirm = NALP3 inhibitors retested in yeast, confirmation, luminescence, single concentration | inhibition, % at 10 µM | yeast expressing human NALP3 | 1,300 tested, 81% active | shares compounds with NLRP3 yeast inh; in the data active = inhibition above about 48%
Casp1-ASC yeast = CASP1-PYCARD signaling inhibition in yeast, confirmatory test, counterassay for NLRP3 inhibitor program, one-dose; yeast expressing Caspase-1-ASC, luminescence counter screen; 1,000 tested, 66% active; shares compounds with NLRP3 yeast inh; inhibition, % at 10 µM
NALP3 yeast rt = NALP3 inhibitors in yeast, repeat test, confirmation, luminescence, single concentration, retest | shares compounds with NLRP3 yeast inh | yeast expressing human NALP3, luminescence read-out | inhibition, % at 10 µM | 1,000 tested, 53% active | AID 488794, 2010
tim10-1 conf = growth inhibitors of tim10-1 mutant yeast, confirmation, single concentration, luminescence, S. cerevisiae | shares compounds with tim10-1 inh | S. cerevisiae tim10-1 ts strain growth, BacTiter-Glo, 24 h | inhibition, % at 20 µM | 7,400 tested, 56% active;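 active = inhibition of yeast growth at or above a set limit in either of two repeat tests at 20 µM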;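 note: tim10-1 mutant grown at permissive 25 °C to find synthetic lethal compounds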
tim10 confirm = growth inhibitors of wild-type TIM10 yeast, confirmation, counter-screen for tim10-1 synthetic lethality project, single concentration, luminescence, S. cerevisiae; 4,600 tested, 63% active; S. cerevisiae tim10 strain growth, BacTiter-Glo luminescence, 24 h; AID 463215, 2010; shares compounds with TIM10 inh; inhibition, % at 10 µM;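 active = inhibition of yeast growth at or above a set limit in either of two replicates at 10 µM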; note: this counterscreen used the strain with wild-type TIM10
tim23-1 confirm = tim23-1 mutant yeast growth inhibitors, confirmation, luminescence, single concentration | 4,400 tested, 83% active | inhibition, % at 20 µM | shares compounds with tim23-1 inh | S. cerevisiae tim23-1 growth, BacTiter-Glo luminescence, 24 h;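 active = inhibition above about 39% in either of two replicate wells at 20 µM, limit read from the data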;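 note: temperature-sensitive tim23-1 mutant grown at 25 °C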
A number is an active result; . = inactive; / = no result shown; + = active, no number. Cut-off read from the data, not from the text of the source, unless noted: active = inhibition above about 50%; inactive = the rest.

SMILES	NLRP3 yeast inh	tim10-1 inh	TIM10 inh	SKKanGAS inh	NALP1 inh	tim23-1 inh	NALP3 confirm	Casp1-ASC yeast	NALP3 yeast rt	tim10-1 conf	tim10 confirm	tim23-1 confirm
CC1CCCN(C(=O)COC(=O)Cn2cnc3ccccc32)C1 (configuration not stated)	.	.	.	/	/	.	/	/	/	/	/	/
N#C/C(=C\c1cccc(Br)c1)C(=O)N1CCCCC1	59.7	70.3	63.4	.	.	81.2	57.5	68.0	50.0	67.8	73.5	72.6
Cc1c(C)c2cccnc2c2ncccc12	78.3	.	56.5	/	/	68.5	85.9	96.3	85.7	/	62.0	44.9
Cc1ccc(Nc2cc(C)nn2-c2nc(C)cc(=O)[nH]2)cc1	75.5	62.7	76.4	92.0	.	67.5	81.3	97.2	93.4	46.6	.	51.8
O=C(CC(=O)c1c(F)cccc1Cl)c1ccccc1O	51.0	52.5	.	.	.	62.6	70.0	60.9	.	.	/	63.8
O=C(Nc1cccc(Cl)c1)c1ccc2c(=O)n3c(nc2c1)CCCCC3	70.2	44.5	73.5	.	.	54.4	65.7	/	/	.	.	80.0
Cc1ccc(C(=O)NCCNc2ncc(C(F)(F)F)cc2Cl)cc1[N+](=O)[O-]	.	.	.	.	.	.	/	/	/	/	/	/
COc1cc(OC)cc(C(=O)NNC(=O)c2nn(C)c(=O)c3ccccc23)c1	.	.	.	/	/	.	/	/	/	/	/	/
O=C(c1cc(-c2cccs2)on1)N1CCOCC1	.	.	.	.	.	.	/	/	/	/	/	/
CCCCCCCCCCCCCCCC[n+]1cccc(C(=O)N(CC)CC)c1	63.1	96.1	.	91.7	70.7	60.0	73.0	72.4	68.0	94.3	/	78.7
Cc1cc(Nc2ccccc2)nc2cc(O)ccc12	69.9	.	.	.	52.3	64.7	81.6	91.2	60.0	/	/	.
Oc1c(I)cc(Cl)c2cccnc12	59.0	66.9	56.2	99.6	70.0	70.2	68.2	71.7	78.5	56.5	70.2	73.2
O=c1c(-c2c(O)cc(O)c3c2O[C@H](c2ccc(O)cc2)CC3)c(-c2ccc(O)cc2)oc2cc(O)cc(O)c12	.	.	.	/	/	.	/	/	/	/	/	/
COc1ccc(Nc2cc(C)c3ccc(O)cc3n2)cc1	75.8	.	.	.	+	51.4	90.8	/	/	/	/	.
C=CC[C@H](CC(=O)NCCO)C(=O)N[C@H](COC(=O)[C@@H](CC=C)Cc1ccc(F)cc1)Cc1ccccc1	.	.	.	/	/	.	/	/	/	/	/	/
CCCCCCCCCCCCCCCC[n+]1cccc2ccccc21	73.0	97.6	89.2	/	98.5	96.3	.	/	/	97.9	.	97.3
COCCCNC(=O)CN1CCN(Cc2ccc(Cl)cc2)C1=O	.	.	.	.	.	.	/	/	/	/	/	/
c1ccc(-c2ncc(-c3ccn[nH]3)s2)cc1	65.2	.	48.5	.	.	55.9	84.3	78.9	63.5	/	.	67.8
COc1ccc(/C=C/C(=O)c2ccc([N+](=O)[O-])o2)cc1OC	50.2	91.0	95.7	66.9	/	90.1	53.8	80.0	57.8	88.8	98.2	97.2
COc1ccc(-c2csc(NC3=NCCCCC3)n2)cc1	.	.	.	.	.	.	/	/	/	/	/	/
CC1CCN(S(=O)(=O)c2cn(CC(=O)N3CCN(c4cccc(C(F)(F)F)c4)CC3)cn2)CC1	.	.	.	.	.	.	/	/	/	/	/	/
COc1ccccc1N(C)S(=O)(=O)c1ccc(C(=O)Nc2nccs2)cc1	.	.	.	/	/	.	/	/	/	/	/	/
CC(C)N=c1cc2n(-c3ccc(Cl)cc3)c3ccccc3nc-2cc1Nc1ccc(Cl)cc1	56.0	40.7	.	98.1	/	58.1	68.4	/	/	.	/	56.8
O=[N+]([O-])c1cc(C(F)(F)F)ccc1NCCCCNS(=O)(=O)c1ccc(Cl)cc1	.	.	.	.	.	.	/	/	/	/	/	/
COc1ccc(C(=O)NNC(=O)OC(C)(C)C)cc1	.	.	.	.	/	.	/	/	/	/	/	/
Cc1cc(C(=O)N2CCc3c([nH]c4ccccc34)C2c2cccc(Cl)c2)nn1C (configuration not stated)	.	.	.	.	.	.	/	/	/	/	/	/
C[C@@H](c1ccccc1)N1C[C@H]2CCCN2c2cc(Br)ccc2S1(=O)=O	/	.	.	/	/	.	/	/	/	/	/	/
CC(C)c1ccc(O)c(NC(=S)NC(=O)c2cccnc2)c1	.	.	.	.	.	.	/	/	/	/	/	/
CC(=Nc1cccc(O)c1)c1sc2ccccc2c1O	52.3	.	.	.	.	63.3	50.2	.	.	/	/	62.5

Screening results from PubChem BioAssay.
